Screening data deposited in PubChem BioAssay by National Center for Advancing Translational Sciences (NCATS).
Sampled rows, rich in hits. Any-hit rate of the full collection: about 2.4%.
D2 PAM-1 = HTS Assay for Positive Allosteric Modulators of the Human D2 Dopamine Receptor: Primary Screen for Potentiators; D(2) dopamine receptor (Homo sapiens), P14416; HEK293 T-REx D2, calcium flux, EC20 dopamine potentiation; potentiation, % at 10 µM; 340,000 tested, 0.34% active;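 active = potentiation over 3 SD above the plate norm, cut at about 30% in these data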
Target sequence (P14416 whole entry, looked up): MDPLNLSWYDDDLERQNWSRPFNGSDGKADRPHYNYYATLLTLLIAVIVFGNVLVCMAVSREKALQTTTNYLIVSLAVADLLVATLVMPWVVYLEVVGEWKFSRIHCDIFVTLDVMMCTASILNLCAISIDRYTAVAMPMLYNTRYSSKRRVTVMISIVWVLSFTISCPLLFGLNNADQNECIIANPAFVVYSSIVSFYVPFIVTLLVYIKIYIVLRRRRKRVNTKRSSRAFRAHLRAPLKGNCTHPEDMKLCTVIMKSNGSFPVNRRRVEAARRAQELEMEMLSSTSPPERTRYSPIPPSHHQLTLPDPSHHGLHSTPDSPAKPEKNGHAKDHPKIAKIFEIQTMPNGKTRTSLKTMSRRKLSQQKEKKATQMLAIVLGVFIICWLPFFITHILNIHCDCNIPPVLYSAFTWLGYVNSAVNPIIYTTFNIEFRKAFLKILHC
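Tetracycline-induced Hek293 Trex D2 cells, force-coupled to calcium, loaded with no-wash calcium dye. Compound added with 180 s kinetic read for agonism, then EC20 dopamine and a further 180 s read for potentiation.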
D2 PAM-2 = Beta-Arrestin HTS for Positive Allosteric Modulators of the Human D2 Dopamine Receptor: Potentiators | D(2) dopamine receptor (Homo sapiens), P14416 | DiscoveRx D2 beta-arrestin cells, luminescence, 90 min; 100% = 57 uM dopamine signal | potentiation, % (concentration not given with the values) | 360,000 tested, 0.23% active | AID 624464, 2012; in the data active = potentiation above about 50%
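D2 cells co-treated with compound plus 50 nM dopamine (EC20) for 90 min at 37 deg C to detect potentiation. Beta-arrestin recruitment was read as enzyme-fragment luminescence after 1 h at ambient temperature. Full response was set by 57 uM dopamine.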
D2 antagonist = HTS Assay for Allosteric Antagonists of the Human D2 Dopamine Receptor: Primary Screen for Antagonists; D(2) dopamine receptor (Homo sapiens), P14416; HEK293 TREx D2 cells, calcium flux, dopamine EC80; inhibition, % at 10 µM; 340,000 tested, 2% active; AID 485344, 2010; in the data active = inhibition above about 30%; inactive = below that, where a call was filed
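In this primary screen, negative modulation is detected by tracking calcium flux after an EC80 dopamine challenge in inducible HEK293 T-REx D2 cells preexposed to test compound for 180 s.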
D2 ag-1 = HTS Assay for Allosteric Agonists of the Human D2 Dopamine Receptor: Primary Screen for Agonists; HEK293 T-REx D2 cells, calcium flux agonist mode; AID 485358, 2010; 340,000 tested, 0.53% active; activation, % at 2 µM;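 active = activation over 3 SD above normal in the single-dose calcium agonist read, cut at about 30% in these data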
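In this primary screen, compounds producing a positive calcium signal within 180 s of addition to tetracycline-induced, force-coupled HEK293 Trex D2 cells are flagged; cells are dye-loaded with a no-wash calcium kit beforehand.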
D2 ag-2 = Beta-Arrestin HTS for Positive Allosteric Modulators of the Human D2 Dopamine Receptor: Agonists; D(2) dopamine receptor (Homo sapiens), P14416; DiscoveRx PathHunter D2 beta-arrestin, luminescence, 90 min; 100% = 57 uM dopamine signal; activation, % (test concentration not listed); 360,000 tested, 0.084% active; in the data active = activation above about 40%
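DiscoveRx PathHunter D2 beta-arrestin cells (2,100/well) attached overnight, then compound-stimulated 90 min at 37 C in HBSS/10 mM HEPES/0.1% Tween-20 buffer; beta-galactosidase complementation read by luminescence after 1 h at ambient temperature. Dopamine 57 uM final (EC100) as control.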
Numbers stand for hits; 0 = inactive; ? = inconclusive; - = no result shown.

SMILES | D2 PAM-1 | D2 PAM-2 | D2 antagonist | D2 ag-1 | D2 ag-2
CCCN1C(=O)CN(C2CCCCCC2)C(=O)C1c1ccc(OCC)c(OC)c1 (configuration not stated) | 0 | - | - | 0 | -
O=C(CCCn1c(=O)[nH]c2ccccc2c1=O)N1CCN(c2ccccc2)CC1 | 0 | - | - | 0 | -
CSc1nc(N2CCN(Cc3ccc4c(c3)OCO4)CC2)c2ccccc2n1 | 0 | 0 | 37.9 | 0 | 0
CC[C@@]12C(=O)N(c3cccc(Br)c3)C(=O)N1[C@H](c1ccc(Br)cc1)[C@@H]1C(=O)N(C(C)(C)C)C(=O)[C@@H]12 | 0 | 0 | 32 | 0 | 0
O=C(c1ccc(S(=O)(=O)Nc2ccccc2)cc1)N1CCC1 | 0 | 0 | 0 | 0 | 0
CCCn1c(O)c(CN2CCCCC2)c(C)c(C#N)c1=O | 0 | 64 | 0 | 0 | 0
CCc1ccc(C2c3c(oc4ccc(F)cc4c3=O)C(=O)N2c2nc(C)c(C(=O)OC)s2)cc1 (configuration not stated) | 0 | - | - | 0 | -
CC(C)(O)[C@@H]1CC(=O)[C@]2(C)[C@H](CC[C@@]3(C)[C@H](c4ccoc4)OC(=O)[C@H]4O[C@]432)[C@@]1(C)/C=C\C(=O)O | 0 | 0 | 0 | 0 | 0
CCOC(=O)c1ccccc1NC(=O)Cn1c(=O)n(CCC(=O)NCc2ccccc2OC)c(=O)c2ccccc21 | 0 | - | - | 0 | -
COC(=O)c1cccc(NC(=O)CCc2cc(OC)c(OC)c(OC)c2)c1 | 0 | 0 | 0 | 0 | 0
Cc1ccc(C)c(NC(=O)CSc2nncn3c2cc2sccc23)c1 | 0 | - | - | 0 | -
CC(C)c1nnc(NC(=O)C2CCCN2C(=O)Nc2ccccc2F)s1 (configuration not stated) | 0 | 0 | 38 | 0 | 0
COc1ccc(C(C(=O)NC2CCCC2)N(CCC(C)C)C(=O)CCC(=O)Nc2cc(C)on2)cc1 (configuration not stated) | 0 | 0 | 34.8 | 0 | 0
Oc1c(C(c2ccccc2Cl)N2CCCC2)sc2nc(-c3ccco3)nn12 (configuration not stated) | 0 | - | - | 0 | -
CCCSc1nnc2n(Cc3ccccc3)c(=O)c3c4c(sc3n12)CCC4 | 0 | - | - | - | -
COc1ccc(C)cc1NC(=O)NC1CCN(Cc2ccccc2)CC1 | 0 | 0 | 75 | 0 | 0
Nc1cc(C(=O)OCC(=O)Nc2ccc(N3CCOCC3)cc2)ccc1Cl | 0 | 0 | 48 | 0 | 0
Cc1ccc2oc(-c3cc(NC(=O)c4ncn[nH]4)ccc3O)nc2c1 | 31 | 0 | 0 | 0 | 0
CC(C)[C@H](NC(=O)N1CCn2c1nc1ccccc12)C(=O)N[C@H](C(=O)O)c1ccccc1 | 0 | 0 | 58.0 | 0 | 0
Cc1cc(O)c2c(C)c(CC(=O)N3CCCCC3)c(=O)oc2c1 | 0 | - | - | 0 | -
Cc1nc2sc(C)c(C)n2c(=O)c1S(=O)(=O)N1CCN(c2ccccc2F)CC1 | 0 | - | - | 0 | -
Cn1c(=O)[nH]c(=O)c2c1nc(N1CCCCCC1)n2CCN1CCCCCC1 | 0 | 0 | 39.9 | 0 | 0
CC(C)(C)c1ccc(S(=O)(=O)N2CCN(Cc3noc(CCC(=O)N4CCCCC4)n3)CC2)cc1 | 0 | - | - | 0 | -
COc1ccc(CN2CCC(C(N)=O)CC2)cc1OCc1ccccc1 | 0 | 0 | 0 | 0 | 0
CC1Cc2cc(S(=O)(=O)NCc3ccc(F)cc3)ccc2N1C(=O)C1CCC1 (configuration not stated) | 0 | - | - | 0 | -
SMILES | D2 PAM-1 | D2 PAM-2 | D2 antagonist | D2 ag-1 | D2 ag-2
O=C(CSc1nnc(-c2cccc(F)c2)o1)N1CCCC1 | 0 | 0 | 32 | 0 | 0
N#Cc1c(-c2ccco2)cc(-c2cccnc2)nc1N | 0 | 0 | 0 | 0 | 0
COc1ccc(NC2=Nc3ccccc3CC2)cc1 | 0 | 0 | 46.2 | 0 | 0
COC(=O)c1scc(-c2ccc(C)cc2)c1S(=O)(=O)Nc1cc(C)c(Cl)cc1OC | 0 | - | - | 0 | -
CN1/C(=C\C(=O)c2cccnc2)C(C)(C)c2ccccc21 | 0 | 0 | 32.3 | 0 | 0
CCc1ccc(NC(=O)CSc2nc(=O)n(Cc3ccncc3)c3c2CCC3)cc1 | 0 | - | - | 0 | -
Cc1cccc(C(=O)NC2CCN(CC(=O)NCc3ccccc3F)CC2)c1 | 0 | 0 | 42 | 0 | 0
O=C(O)CC1c2ccccc2CCN1C(=O)Nc1cc(Cl)ccc1Cl (configuration not stated) | 0 | - | - | 0 | -
Cc1ccc(-n2nc3c([n+]2[O-])CCc2nonc2-3)cc1 | 0 | 0 | 53 | 0 | 0
c1ccc(N2CCN(CC3CCCCC3)CC2)cc1 | 0 | 0 | 68.2 | 71.0 | ?
CCC(Sc1nc2ccncc2[nH]1)C(=O)Nc1cc(C)ccc1C (configuration not stated) | 0 | - | - | 0 | -
COc1ccc(N2CCN(C3CCCN(Cc4ccc(F)cc4)C3)CC2)cc1 (configuration not stated) | 0 | 0 | 0 | 0 | 0
Cc1nc2c(-c3ccccc3)cnn2c(N2CCOCC2)c1C | 0 | 0 | 31 | 0 | 0
Cc1ccccc1/C=C\c1nc2ccccc2c(=O)[nH]1 | 0 | 0 | 33 | 0 | 0
Oc1nc(Nc2ccc(F)cc2)sc1/C=C1\C=Nc2ccccc21 | 0 | 0 | 0 | 0 | 0
COc1ccc(Br)cc1CN1CCN(Cc2c[nH]c3ccccc23)CC1 | 0 | 0 | 87 | 0 | 0
COc1cc(NS(=O)(=O)c2ccc(NC(=O)/C(=C/c3ccccc3Cl)NC(=O)c3ccccc3)cc2)nc(OC)n1 | 0 | 0 | 0 | 0 | 0
O=C(Nc1ccc2c(c1)N(C1CCCC1)C(=O)c1ccccc1S2)c1ccc(F)cc1 | 0 | - | - | 0 | -
O=c1c2nnn(-c3cccc(F)c3)c2ncn1Cc1ccccn1 | 0 | 0 | 34 | 0 | 0
COc1cc(C(=O)Nc2ccc(S(=O)(=O)NC(C)C)cc2)cc(OC)c1OC | 0 | 0 | 30.9 | 0 | 0
CCCn1c2ccccc2c2cnn(CC(=O)NC3CCCC(C)C3C)c(=O)c21 (configuration not stated) | 0 | 0 | 35 | 0 | 0
O=C(Nc1ccc(Cl)cc1)N1CCC(c2nc(-c3ccccc3Cl)no2)CC1 | 0 | 0 | 31 | 0 | 0
CC(=O)c1cccc(NC(=O)c2ccc(-c3ccccc3[N+](=O)[O-])o2)c1 | 0 | 0 | 33 | 0 | 0
Cc1ccc(-c2ccc(=O)n(CC(=O)NC(C)c3ccccc3)n2)cc1 (configuration not stated) | 0 | - | - | 0 | -
COc1ccc(/C=C2\N=C(SC)NC2=O)cc1 | 31.5 | 0 | 0 | 0 | 0
Cc1cnc(C(=O)OCC(=O)NC(C)CCc2ccccc2)cn1 (configuration not stated) | 0 | 0 | 34.1 | 0 | 0
CC(C)(C)NC(=O)C1CC(=O)OC1(C)C (configuration not stated) | 33 | 0 | 0 | 0 | 0
COc1ccc(S(=O)(=O)c2c(Nc3ccc(C)cc3C)sc(C(=O)c3ccc(F)cc3)c2N)cc1 | 0 | - | - | 0 | -
COc1ccccc1CN1C[C@@H]2C[C@@H](c3ccc(C)c(C)c3)N3CCC[C@@]23C1=O | 0 | 0 | 35 | 0 | 0
